Results published in PubChem BioAssay.
Square brackets hold non-standard residues; d marks the D form. Side chains are listed from the residue outwards. Peptide text beside a SMILES is read from it. * marks the point of attachment. X2 = CCC(C)C(N)C1=NC(C(=O)*)CS1; Orn = NCCC[CH](N)C(=O)O

Assay: EMT-state selective cytotoxicity in co-culture – imaging, PC-3E GFP, TEM4-18 mCherry, primary screen (AID 1345086);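 note: cells exposed to compound for 72 h before imaging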
Settings: PC-3E GFP / TEM4-18 mCherry co-culture, imaging cell counts; measured here: epithelial PC-3E GFP cell survival; at 1 µM

SMILES | normalised cell number
COCC1=C(C(=O)OC(C)OC(=O)OC(C)C)N2C(=O)[C@@H](NC(=O)/C(=N/OC)c3csc(N)n3)[C@H]2SC1 (stereo partly drawn) | 0.94
C#C[C@]1(OC(C)=O)CCC2C3CCC4=C/C(=N/O)CCC4C3CC[C@@]21CC (stereo partly drawn) | 1.02
CCC(C)C(N)C1=NC(C(=O)NC(CC(C)C)C(=O)NC(CCC(=O)O)C(=O)NC(C(=O)NCCCCC2NC(=O)C(CC(N)=O)NC(=O)C(CC(=O)O)NC(=O)C(Cc3cnc[nH]3)NC(=O)C(Cc3ccccc3)NC(=O)C(C(C)CC)NC(=O)C(CCCN)NC2=O)C(C)CC)CS1 (stereo not drawn) (cyclo(DNK([Ile-Glu-Leu-X2])[Orn]IFH); configuration not given here) | 1.23
C[N+](C)(C)CCOP(=O)([O-])OP(=O)(O)OC[C@H]1OC(n2ccc(N)nc2=O)[C@H](O)[C@@H]1O (stereo partly drawn) | 0.95
CCN[C@@H]1C[C@H](N)[C@@H](O[C@H]2OC(CN)=CC[C@H]2N)[C@H](O)[C@H]1OC1OC[C@](C)(O)[C@H](NC)[C@H]1O (stereo partly drawn) | 1.05
C[C@]12C=CC(=O)C=C1CCC1C2[C@@H](O)C[C@@]2(C)C1CC[C@]2(O)C(=O)COC(=O)CCC(=O)O (stereo partly drawn) | 1.15
O=C(N[C@@H](CO)[C@H](O)c1ccc([N+](=O)[O-])cc1)C(Cl)Cl | 1.15
N[C@H](Cc1cc(I)c(Oc2ccc(O)c(I)c2)c(I)c1)C(=O)O | 1.02
NC(Cc1c[nH]c2ccccc12)C(=O)O (stereo not drawn) | 0.98
O=C(O)C1=C(CSc2nnnn2CS(=O)(=O)O)CS[C@@H]2C(NC(=O)[C@H](O)c3ccccc3)C(=O)N12 (stereo partly drawn) | 1.08
O=C1O[C@H](C(O)CO)C(O)=C1O (stereo partly drawn) | 1.04
CC1=C(C(=O)O)N2C(=O)[C@@H](NC(=O)C(N)c3ccc(O)cc3)[C@H]2SC1 (stereo partly drawn) | 1.16
C=C1CC[C@H](O)C/C1=C/C=C1\CCCC2(C)C1CCC2C(C)CCCC(C)C (stereo partly drawn) | 1.11
CC(=O)c1cc2ccccc2oc1=O | 1.16
CCc1cc(Cl)c(OC)c(C(=O)NCC2CCCN2CC)c1O (stereo not drawn) | 1.29
OC[C@H]1OC([S-])[C@H](O)[C@@H](O)[C@@H]1O.[Au+] (stereo partly drawn) | 1.15
CC(C)(O/N=C(\C(=O)N[C@@H]1C(=O)N2C(C(=O)[O-])=C(C[n+]3ccccc3)CSC12)c1csc(N)n1)C(=O)O (stereo partly drawn) | 1.28
C[C@H]1O[C@@H](O[C@H]2[C@@H](O)C[C@H](O[C@H]3[C@@H](O)C[C@H](O[C@H]4CC[C@]5(C)C6CC[C@]7(C)[C@@H](C8=CC(=O)OC8)CC[C@]7(O)C6CC[C@@H]5C4)O[C@@H]3C)O[C@@H]2C)C[C@H](O)[C@@H]1O (stereo partly drawn) | 0.15
